Where “and” joins values, the source holds several entries; their conditions need not be identical. Equal entries are not always repeated. The whole screen tested about 5,500 compounds, of which about 2,000 (36%) were called active. Inconclusive results (about 18%) are left out. Cut-off read from the data, not from the text of the source: active = normalized growth mostly below about 0.91 (no sharp cut-off); inconclusive = no clear call, values can overlap the other calls; inactive = mostly above about 0.92. Some of the results follow.
Experiment: chemical genetic growth profiling, strain panel (AID 1159580);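 note: tested at 20 µM; growth read once vehicle control cultures reached saturation at 30 °C; 1 = growth at the plate median or of vehicle wells; lower values mean less growth of the strain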
Settings: S. cerevisiae deletion strains, growth OD

Measured: normalized growth

CN(C)CCOC(C)(c1ccccc1)c1ccccn1 (centres undefined)
inactive: locus YAL021C, strain ccr4, stronger effect = lower value 1.03 | locus YAL026C, strain drs2, stronger effect = lower value 1 | locus YAL030W, strain snc1, stronger effect = lower value 0.993 | locus YAL040C, strain CLN3, stronger effect = lower value 0.998 | locus YBL061C, strain skt5, stronger effect = lower value 1 | locus YBR009C, strain hhf1, stronger effect = lower value 1 | locus YBR021W, strain FUR4, stronger effect = lower value 1.01 | locus YBR023C, strain chs3, stronger effect = lower value 1.01 | locus YBR171W, strain sec66, stronger effect = lower value 1 | locus YBR229C, strain ROT2, stronger effect = lower value 1.01 | locus YBR231C, strain swc5, stronger effect = lower value 1 | locus YBR279W, strain paf1, stronger effect = lower value 1.01 | locus YCL011C, strain gbp2, stronger effect = lower value 1 | locus YCL016C, strain dcc1, stronger effect = lower value 1.01 | locus YCL029C, strain bik1, stronger effect = lower value 0.958 | locus YCL061C, strain MRC1 (second series), stronger effect = lower value 1.01 | locus YCL061C, strain MRC1, stronger effect = lower value 1.01 | locus YCL069W, strain vba3, stronger effect = lower value 1.02 | locus YCR088W, strain abp1, stronger effect = lower value 1.02 | locus YDL005C, strain med2, stronger effect = lower value 1.01 | locus YDL035C, strain GPR1, stronger effect = lower value 1.02 | locus YDL040C, strain nat1, stronger effect = lower value 1.01 | locus YDL074C, strain BRE1, stronger effect = lower value 0.977 | locus YDL101C, strain DUN1, stronger effect = lower value 0.989 | locus YDL185W, strain tfp1, stronger effect = lower value 0.953 | locus YDL192W, strain arf1, stronger effect = lower value 0.99 | locus YDR001C, strain nth1, stronger effect = lower value 1.01 | locus YDR069C, strain doa4, stronger effect = lower value 0.975 | locus YDR101C, strain arx1, stronger effect = lower value 0.993 | locus YDR137W, strain rgp1, stronger effect = lower value 0.991 | locus YDR150W, strain NUM1, stronger effect = lower value 1 | locus YDR159W, strain sac3, stronger effect = lower value 0.928 | locus YDR162C, strain NBP2, stronger effect = lower value 0.998 | locus YDR195W, strain ref2 0.995 | locus YDR297W, strain sur2, stronger effect = lower value 0.973 | locus YDR318W, strain mcm21, stronger effect = lower value 0.981 | locus YDR334W, strain swr1, stronger effect = lower value 1.01 | locus YDR335W, strain msn5, stronger effect = lower value 0.985 | locus YDR363W, strain ESC2, stronger effect = lower value 0.994 | locus YDR388W, stronger effect = lower value 0.989 | locus YDR392W, strain spt3, stronger effect = lower value 0.974 | locus YDR502C, strain sam2, stronger effect = lower value 0.998 | locus YEL003W, strain gim4, stronger effect = lower value 1.01 | locus YEL037C, strain rad23, stronger effect = lower value 1.01 | locus YEL061C, strain CIN8 (second series), stronger effect = lower value 1.01 | locus YEL061C, strain CIN8, stronger effect = lower value 0.991 | locus YER002W, strain NOP16, stronger effect = lower value 1 | locus YER015W, strain faa2, stronger effect = lower value 1.01 | locus YER016W, strain bim1, stronger effect = lower value 1.01 | locus YER110C, stronger effect = lower value 0.961 | locus YER111C, strain swi4, stronger effect = lower value 1.02 | locus YER155C, strain BEM2 (second series), stronger effect = lower value 0.99 | locus YER155C, strain BEM2, stronger effect = lower value 0.994 | locus YER167W, strain BCK2, stronger effect = lower value 0.986 | locus YFR010W, strain ubp6, stronger effect = lower value 1.02 | locus YGL078C, strain dbp3, stronger effect = lower value 0.981 | locus YGL086W, strain mad1, stronger effect = lower value 1.01 | locus YGL167C, strain pmr1, stronger effect = lower value 1 | locus YGL173C, strain kem1, stronger effect = lower value 1.03 | locus YGL227W, strain vid30, stronger effect = lower value 0.997 | locus YGL240W, strain doc1, stronger effect = lower value 1 | locus YGL248W, strain PDE1, stronger effect = lower value 0.979 | locus YGL253W, strain hxk2, stronger effect = lower value 1.01 | locus YGR135W, strain pre9, stronger effect = lower value 0.951 | locus YGR229C, strain SMI1, stronger effect = lower value 0.995 | locus YGR252W, strain gcn5, stronger effect = lower value 0.994 | locus YHR013C, strain ard1, stronger effect = lower value 0.986 | locus YHR027C, strain rpn1, stronger effect = lower value 1.01 | locus YHR030C, strain SLT2, stronger effect = lower value 1 and 1.04 | locus YHR079C, strain IRE1 (second series), stronger effect = lower value 0.974 | locus YHR079C, strain IRE1, stronger effect = lower value 1.03 | locus YHR094C, strain hxt1, stronger effect = lower value 0.985 | locus YHR129C, strain ARP1, stronger effect = lower value 1 | locus YHR142W, strain chs7, stronger effect = lower value 1.03 | locus YHR200W, strain rpn10, stronger effect = lower value 0.983 | locus YIL066C, strain RNR3, stronger effect = lower value 0.995 | locus YIL073C, strain SPO22, stronger effect = lower value 0.924 | locus YIL125W, strain kgd1, stronger effect = lower value 0.992 | locus YIR030C, strain dcg1, stronger effect = lower value 0.96 | locus YJL092W, strain hpr5, stronger effect = lower value 1.02 | locus YJL095W, strain BCK1 (second series), stronger effect = lower value 0.983 | locus YJL095W, strain BCK1, stronger effect = lower value 0.955 and 1.03 | locus YJL115W, strain asf1, stronger effect = lower value 1.01 | locus YJL129C, strain trk1, stronger effect = lower value 1.03 | locus YJL134W, strain LCB3, stronger effect = lower value 1 | locus YJL154C, strain vps35, stronger effect = lower value 1.01 | locus YJL164C, strain tpk1, stronger effect = lower value 1.01 | locus YJL166W, strain qcr8, stronger effect = lower value 1 | locus YJL168C, strain set2, stronger effect = lower value 0.991 | locus YJL187C, strain SWE1 (second series), stronger effect = lower value 0.977 | locus YJL187C, strain SWE1, stronger effect = lower value 0.999 | locus YJR043C, strain POL32, stronger effect = lower value 1.04 | locus YJR066W, strain TOR1, stronger effect = lower value 0.941 | locus YJR075W, strain HOC1, stronger effect = lower value 0.974 | locus YKL009W, strain mrt4, stronger effect = lower value 0.954 | locus YKL068W, stronger effect = lower value 0.983 | locus YKL085W, strain MDH1 (second series), stronger effect = lower value 0.971 | locus YKL085W, strain MDH1, stronger effect = lower value 0.971 | locus YKL160W, strain elf1, stronger effect = lower value 0.988 | locus YKR001C, strain vps1, stronger effect = lower value 0.976 | locus YKR026C, strain gcn3, stronger effect = lower value 1 | locus YKR091W, strain srl3, stronger effect = lower value 1.01 | locus YLL001W, strain dnm1, stronger effect = lower value 1.02 | locus YLL026W, stronger effect = lower value 1 | locus YLL041C, strain sdh2, stronger effect = lower value 0.963 | locus YLR027C, strain aat2, stronger effect = lower value 0.997 | locus YLR039C, strain RIC1, stronger effect = lower value 0.989 | locus YLR058C, strain SHM2, stronger effect = lower value 0.993 | locus YLR102C, strain apc9, stronger effect = lower value 0.976 | locus YLR113W, strain HOG1, stronger effect = lower value 1.07 | locus YLR221C, strain rsa3, stronger effect = lower value 1.01 | locus YLR258W, strain gsy2, stronger effect = lower value 0.985 | locus YLR262C, strain YPT6 (second series), stronger effect = lower value 1.05 | locus YLR262C, strain YPT6, stronger effect = lower value 0.939 | locus YLR268W, strain sec22, stronger effect = lower value 0.983 | locus YLR320W, strain mms22, stronger effect = lower value 0.984 | locus YLR330W, strain CHS5, stronger effect = lower value 0.995 | locus YLR342W, strain FKS1 (second series), stronger effect = lower value 1.07 | locus YLR342W, strain FKS1, stronger effect = lower value 1.02 | locus YLR357W, strain rsc2, stronger effect = lower value 1.02 | locus YLR370C, strain arc18, stronger effect = lower value 0.967 | locus YLR371W, strain rom2, stronger effect = lower value 0.97 | locus YLR384C, strain iki3, stronger effect = lower value 0.996 | locus YLR418C, strain cdc73, stronger effect = lower value 0.98 | locus YML016C, strain PPZ1, stronger effect = lower value 1 | locus YML032C, strain rad52, stronger effect = lower value 0.997 | locus YML120C, strain ndi1, stronger effect = lower value 0.995 | locus YML124C, strain tub3, stronger effect = lower value 0.985 | locus YMR058W, strain fet3, stronger effect = lower value 1.03 | locus YMR078C, strain ctf18, stronger effect = lower value 0.963 | locus YMR125W, strain sto1, stronger effect = lower value 1 | locus YMR129W, stronger effect = lower value 0.982 | locus YMR205C, strain PFK2, stronger effect = lower value 0.992 | locus YMR223W, strain ubp8, stronger effect = lower value 0.966 | locus YMR231W, strain pep5, stronger effect = lower value 1.01 | locus YMR263W, strain SAP30, stronger effect = lower value 0.991 | locus YMR307W, strain GAS1, stronger effect = lower value 1.04 and 0.992 | locus YNL067W, strain RPL9B, stronger effect = lower value 0.967 | locus YNL071W, strain lat1, stronger effect = lower value 1.01 | locus YNL175C, strain NOP13, stronger effect = lower value 0.992 | locus YNL183C, strain NPR1, stronger effect = lower value 1 | locus YNL197C, strain WHI3, stronger effect = lower value 0.982 | locus YNL209W, strain ssb2, stronger effect = lower value 1.02 | locus YNL224C, strain SQS1, stronger effect = lower value 1 | locus YNL233W, strain BNI4, stronger effect = lower value 0.986 | locus YNL248C, strain rpa49, stronger effect = lower value 1.04 | locus YNL250W, strain rad50, stronger effect = lower value 0.984 | locus YNL271C, strain bni1, stronger effect = lower value 0.987 | locus YNL298W, strain CLA4, stronger effect = lower value 0.989 | locus YNL307C, strain MCK1, stronger effect = lower value 0.983 | locus YNL322C, strain KRE1 (second series), stronger effect = lower value 1.01 | locus YNL322C, strain KRE1, stronger effect = lower value 0.994 | locus YNR049C, strain mso1, stronger effect = lower value 0.962 | locus YNR052C, strain pop2, stronger effect = lower value 0.977 | locus YOL012C, strain htz1 0.665 | locus YOL147C, strain pex11, stronger effect = lower value 0.984 | locus YOR001W, strain rrp6, stronger effect = lower value 1.03 | locus YOR061W, strain CKA2, stronger effect = lower value 0.996 | locus YOR069W, strain VPS5, stronger effect = lower value 0.999 | locus YOR070C, strain gyp1, stronger effect = lower value 1 | locus YOR080W, strain dia2, stronger effect = lower value 1.01 | locus YOR083W, strain WHI5 (second series), stronger effect = lower value 0.984 | locus YOR083W, strain WHI5, stronger effect = lower value 0.973 | locus YOR106W, strain vam3, stronger effect = lower value 1.02 | locus YOR136W, strain idh2, stronger effect = lower value 0.983 | locus YOR144C, strain elg1, stronger effect = lower value 0.993 | locus YOR184W, strain ser1, stronger effect = lower value 0.959 | locus YOR231W, strain MKK1, stronger effect = lower value 1.07 | locus YOR265W, strain rbl2, stronger effect = lower value 0.999 | locus YOR270C, strain vph1, stronger effect = lower value 1.07 | locus YOR290C, strain snf2, stronger effect = lower value 1.01 | locus YOR316C, strain cot1, stronger effect = lower value 0.975 | locus YPL051W, strain arl3, stronger effect = lower value 1 | locus YPL055C, strain LGE1, stronger effect = lower value 0.992 and 1.03 | locus YPL078C, strain atp4, stronger effect = lower value 1 | locus YPL106C, strain sse1, stronger effect = lower value 0.98 | locus YPL240C, strain hsp82, stronger effect = lower value 0.977 | locus YPL241C, strain CIN2, stronger effect = lower value 0.999 | locus YPL256C, strain CLN2, stronger effect = lower value 1.03 | locus YPR119W, strain clb2, stronger effect = lower value 0.98 | locus YPR141C, strain kar3, stronger effect = lower value 0.971 | locus YPR163C, strain tif3, stronger effect = lower value 0.977 | locus YPR167C, strain met16, stronger effect = lower value 0.98 | strain wtn01, stronger effect = lower value 0.996
